Results from the supplement of paper PMC7156485.
± gives the standard deviation of the averaged measurements.

Columns and labels:
Conditions in all cases: concentration: 10 µM; 24 h
[1] = test system: HCC1569; assay: cell number relative to DMSO (% of DMSO); higher = more cells (less growth inhibition / toxicity)
Outline: (§1)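 H1.0 nuclear intensity or cell number is expressed as percent of the plate control, with the median of replicates taken. HCC1569 and TDF cells were treated with compounds at 10 µM for 24 h at 37 °C, in triplicate, then fixed and immunostained for H1.0 with DAPI as a nuclear stain. HCC1569 values were smoothed to correct for positional effects.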

[2] = test system: TDF; assay: as above
Outline: as §1

[3] = test system: TDF; assay: H1.0 immunofluorescence intensity relative to DMSO (% of DMSO); higher = stronger H1.0 induction, active = 120 or more
Outline: as §1

[4] = test system: HCC1569; assay: H1.0 immunofluorescence intensity relative to DMSO (% of DMSO); higher = stronger H1.0 induction, active = 140 or more
Outline: as §1
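Wherever H1.0 immunofluorescence intensity relative to DMSO is given: TDF is a line of transformed human dermal fibroblasts of mesenchymal origin.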
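Wherever cell number relative to DMSO is given: TDF denotes transformed human dermal fibroblasts of mesenchymal origin.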

| Compound | cell number [1] | cell number [2] | H1.0 immunofluorescence intensity [3] | H1.0 immunofluorescence intensity [4] |
| --- | --- | --- | --- | --- |
| CC(=O)OC1CC2CCC3C(CCC4(C)C3CC([N+]3(C)CCCCC3)C4OC(C)=O)C2(C)CC1N1CCCCC1 (stereo unspecified) [Vecuronium] | 103 | 95.7 | 99.2 (inactive) | 110 (inactive) |
| Cc1cccc(-c2[nH]c(C(C)(C)C)nc2-c2ccc3c(c2)OCO3)n1.Cl [TGF-b RI Inhibitor III] | 96.3 | 84 | 97.7 (inactive) | 122 (inactive) |
| O=[N+]([O-])c1ccc(S(=O)(=O)NCc2ccccc2)c([N+](=O)[O-])c1 [N-Benzyl-2,4-dinitrobenzenesulfonamide] | 79 | 58.4 | 117 (inactive) | 123 (inactive) |
| COCCc1ccc(OCC(O)CNC(C)C)cc1.COCCc1ccc(OCC(O)CNC(C)C)cc1.O=C(O)C(O)C(O)C(=O)O (racemic) | 99.5 | 106 | 95.6 (inactive) | 108 (inactive) |
| Cl.N[C@@H](Cc1cnc[nH]1)C(=O)O [L-Histidine hydrochloride] | 101 | 109 | 99 (inactive) | 95.8 (inactive) |
| CC(C)NCC(O)COc1cccc2ccccc12 (stereo unspecified) [Propranolol] | 102 | 106 | 94.7 (inactive) | 108 (inactive) |
| CN1C(CC(=O)c2ccccc2)CCCC1CC(O)c1ccccc1.Cl (stereo not drawn) [alpha-Lobeline hydrochloride] | 99.3 | 108 | 93.7 (inactive) | 103 (inactive) |
| Cc1c(O)cc2c(c1C)OC(C)(CCCC(C)CCCC(C)CCCC(C)C)CC2 [D-γ-Tocopherol] | 100 | 98.7 | 98.5 (inactive) | 102 (inactive) |
| CC(=O)C(C)=NO [2,3-Butanedione monoxime] | 100 | 95.2 | 106 (inactive) | 115 (inactive) |
| CCCCCCCCC(O)C=CC=CC=CC(O)CCCC(=O)O (stereo unspecified) [Leukotriene B3] | 101 | 93.8 | 98.7 (inactive) | 104 (inactive) |
| CC(C)(C#N)c1ccc(N2C(=O)OCc3cnc4ccc(-c5cnc6ccccc6c5)cc4c32)cc1 | 59.8 | 44.1 | 101 (inactive) | 206 (active) |
| Cc1cn[nH]c1.Cl [4-Methylpyrazole hydrochloride] | 108 | 102 | 98.5 (inactive) | 95.4 (inactive) |
| O=C(O)c1ccc(O)c(O)c1 [Protocatechuic acid] | 100 | 106 | 91.4 (inactive) | 91.3 (inactive) |
| C[C@]12CCC(=O)C=C1CC[C@@H]1[C@@H]2[C@@H](O)C[C@@]2(C)[C@H]1CC[C@]2(O)C(=O)COC(=O)CCC(=O)[O-].[Na+] | 96.3 | 99.8 | 82.3 (inactive) | 103 (inactive) |
| Cn1c(=O)[nH]c2ncn(C)c2c1=O [1,7-Dimethylxanthine] | 102 | 98.9 | 88 (inactive) | 85.7 (inactive) |
| Clc1ccc(CON=C(Cn2ccnc2)c2ccc(Cl)cc2Cl)c(Cl)c1 [Oxiconazole] | 99.8 | 101 | 98.4 (inactive) | 113 (inactive) |
| COC1=C(OC)C(=O)C(CCCCCCCCCCO)=C(C)C1=O [Idebenone] | 101.26 ± 0.079 | 96.02 ± 0.62 | 101 (inactive) | 102 (inactive) |
| C=C(C)C1CCC2(CO)CCC3(C)C(CCC4C5(C)CCC(O)C(C)(C)C5CCC43C)C12 (stereo unspecified) [Betulin] | 107 | 99.2 | 98.9 (inactive) | 95.6 (inactive) |
| Cc1ccc(S(=O)(=O)Cc2nc(-c3ccc(C(=O)NCc4cccnc4)cc3)oc2C)cc1 | 87 | 86.8 | 102 (inactive) | 127 (inactive) |
| CCCCCCCCC1OC1CCCCCCCC(=O)O (stereo unspecified) [Epoxy-oleic acid] | 97.7 | 99.9 | 96.8 (inactive) | 99.1 (inactive) |
| C1CCN2CC3CC(CN4CCCCC34)C2C1.O.O.O.O.O.O=S(=O)(O)O (stereo unspecified) | 103 | 94.3 | 107 (inactive) | 98.4 (inactive) |
| CCCCCCCCCCCCCCC(O)C(O)C(CO)NC(C)=O (stereo unspecified) [C2 Phytoceramide] | 79.1 | 86.5 | 110 (inactive) | 101 (inactive) |
| CC=CC(=O)N(CC)c1ccccc1C [Crotamiton] | 103 | 98.5 | 101 (inactive) | 104 (inactive) |
| CCCCCC(O)C=CC=CCC=CCCCCC(=O)O (stereo unspecified) | 103 | 97.9 | 97.2 (inactive) | 101 (inactive) |
